# Test results from ChEMBL document CHEMBL1961873, “Compounds: GSK PKIS; Assays: Nanosyn kinase panel” (2012).
# Assays:
# [1] = biological target: Sphingosine kinase 1 (Homo sapiens) (UniProt Q9NYA1); conditions: at 1 µM;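 note: mean SPHK1 inhibition value reported from the GSK PKIS kinase panel screen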
# [2] = biological target: T1, Sphingosine kinase 2 (Homo sapiens) (UniProt Q9NRA0); conditions: at 0.1 µM
# T1 sequence (whole entry): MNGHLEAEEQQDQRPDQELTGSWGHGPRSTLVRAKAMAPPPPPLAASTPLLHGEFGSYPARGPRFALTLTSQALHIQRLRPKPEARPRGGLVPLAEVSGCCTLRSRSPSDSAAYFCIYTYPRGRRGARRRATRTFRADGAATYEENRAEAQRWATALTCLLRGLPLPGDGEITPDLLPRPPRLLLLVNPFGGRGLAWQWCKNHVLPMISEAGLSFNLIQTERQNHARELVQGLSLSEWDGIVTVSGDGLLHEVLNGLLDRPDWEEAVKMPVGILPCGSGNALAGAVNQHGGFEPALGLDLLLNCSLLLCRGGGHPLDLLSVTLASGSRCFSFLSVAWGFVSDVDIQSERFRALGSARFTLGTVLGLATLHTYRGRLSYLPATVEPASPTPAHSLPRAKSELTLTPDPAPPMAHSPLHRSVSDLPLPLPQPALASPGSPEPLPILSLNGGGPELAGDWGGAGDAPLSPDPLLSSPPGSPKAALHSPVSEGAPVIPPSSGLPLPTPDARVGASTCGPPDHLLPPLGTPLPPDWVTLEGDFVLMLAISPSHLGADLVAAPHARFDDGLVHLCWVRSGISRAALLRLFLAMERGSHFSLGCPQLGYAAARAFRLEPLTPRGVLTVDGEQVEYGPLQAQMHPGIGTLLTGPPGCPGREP
# [3] = biological target: T1, Sphingosine kinase 2 (Homo sapiens); conditions: at 1 µM
# [4] = biological target: Casein kinase II subunit alpha (Homo sapiens) (UniProt P68400); conditions: at 0.1 µM
# [5] = biological target: Casein kinase II subunit alpha (Homo sapiens) (UniProt P68400); conditions: at 1 µM
# [6] = biological target: T2, Inhibitor of nuclear factor kappa-B kinase subunit alpha (Homo sapiens) (UniProt O15111); conditions: at 0.1 µM
# T2 sequence (whole entry): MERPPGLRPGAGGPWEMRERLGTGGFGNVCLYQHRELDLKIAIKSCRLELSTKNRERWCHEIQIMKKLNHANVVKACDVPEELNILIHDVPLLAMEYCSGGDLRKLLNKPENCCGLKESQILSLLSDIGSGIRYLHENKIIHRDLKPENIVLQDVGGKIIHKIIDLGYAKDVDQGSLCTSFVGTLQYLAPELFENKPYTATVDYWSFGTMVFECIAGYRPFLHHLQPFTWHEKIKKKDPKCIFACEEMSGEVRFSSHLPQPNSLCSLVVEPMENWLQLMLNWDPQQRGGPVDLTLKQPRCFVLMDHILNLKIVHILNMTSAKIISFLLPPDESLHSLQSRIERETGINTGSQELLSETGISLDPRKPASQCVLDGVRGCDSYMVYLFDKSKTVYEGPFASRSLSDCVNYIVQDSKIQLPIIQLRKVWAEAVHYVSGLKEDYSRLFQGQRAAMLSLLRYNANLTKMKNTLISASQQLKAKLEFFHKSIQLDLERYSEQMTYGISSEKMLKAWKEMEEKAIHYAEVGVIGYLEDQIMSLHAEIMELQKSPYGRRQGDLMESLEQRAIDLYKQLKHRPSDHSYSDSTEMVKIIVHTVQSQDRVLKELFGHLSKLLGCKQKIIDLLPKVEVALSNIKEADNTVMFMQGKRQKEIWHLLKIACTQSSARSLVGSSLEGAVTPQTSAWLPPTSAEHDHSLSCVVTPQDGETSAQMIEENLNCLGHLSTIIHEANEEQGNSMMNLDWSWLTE
# [7] = biological target: T2, Inhibitor of nuclear factor kappa-B kinase subunit alpha (Homo sapiens); conditions: at 1 µM
# [8] = biological target: T3, Inhibitor of nuclear factor kappa-B kinase subunit beta (Homo sapiens) (UniProt O14920); conditions: at 0.1 µM
# T3 sequence (whole entry): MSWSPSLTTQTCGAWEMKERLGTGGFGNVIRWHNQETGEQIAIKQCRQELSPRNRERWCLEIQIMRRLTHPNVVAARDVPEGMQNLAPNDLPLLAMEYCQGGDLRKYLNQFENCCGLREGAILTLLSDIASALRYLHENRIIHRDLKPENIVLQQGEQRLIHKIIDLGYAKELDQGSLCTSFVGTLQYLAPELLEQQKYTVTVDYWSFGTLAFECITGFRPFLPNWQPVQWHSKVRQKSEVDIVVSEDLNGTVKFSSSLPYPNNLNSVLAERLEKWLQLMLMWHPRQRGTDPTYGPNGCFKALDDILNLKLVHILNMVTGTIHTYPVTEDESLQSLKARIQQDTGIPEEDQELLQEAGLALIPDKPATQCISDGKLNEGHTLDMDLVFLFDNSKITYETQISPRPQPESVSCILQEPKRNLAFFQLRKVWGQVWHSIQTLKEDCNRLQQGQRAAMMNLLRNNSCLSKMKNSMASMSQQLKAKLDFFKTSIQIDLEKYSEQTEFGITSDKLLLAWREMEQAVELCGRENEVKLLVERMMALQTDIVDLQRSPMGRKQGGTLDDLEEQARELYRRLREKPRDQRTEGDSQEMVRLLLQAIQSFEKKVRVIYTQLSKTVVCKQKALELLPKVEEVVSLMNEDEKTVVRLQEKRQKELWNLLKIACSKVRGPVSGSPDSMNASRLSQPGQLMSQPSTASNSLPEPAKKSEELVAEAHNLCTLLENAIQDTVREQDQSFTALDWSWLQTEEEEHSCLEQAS
# [9] = biological target: T3, Inhibitor of nuclear factor kappa-B kinase subunit beta (Homo sapiens); conditions: at 1 µM
# [10] = biological target: T4, Inhibitor of nuclear factor kappa-B kinase subunit epsilon (Homo sapiens) (UniProt Q14164); conditions: at 0.1 µM
# T4 sequence (whole entry): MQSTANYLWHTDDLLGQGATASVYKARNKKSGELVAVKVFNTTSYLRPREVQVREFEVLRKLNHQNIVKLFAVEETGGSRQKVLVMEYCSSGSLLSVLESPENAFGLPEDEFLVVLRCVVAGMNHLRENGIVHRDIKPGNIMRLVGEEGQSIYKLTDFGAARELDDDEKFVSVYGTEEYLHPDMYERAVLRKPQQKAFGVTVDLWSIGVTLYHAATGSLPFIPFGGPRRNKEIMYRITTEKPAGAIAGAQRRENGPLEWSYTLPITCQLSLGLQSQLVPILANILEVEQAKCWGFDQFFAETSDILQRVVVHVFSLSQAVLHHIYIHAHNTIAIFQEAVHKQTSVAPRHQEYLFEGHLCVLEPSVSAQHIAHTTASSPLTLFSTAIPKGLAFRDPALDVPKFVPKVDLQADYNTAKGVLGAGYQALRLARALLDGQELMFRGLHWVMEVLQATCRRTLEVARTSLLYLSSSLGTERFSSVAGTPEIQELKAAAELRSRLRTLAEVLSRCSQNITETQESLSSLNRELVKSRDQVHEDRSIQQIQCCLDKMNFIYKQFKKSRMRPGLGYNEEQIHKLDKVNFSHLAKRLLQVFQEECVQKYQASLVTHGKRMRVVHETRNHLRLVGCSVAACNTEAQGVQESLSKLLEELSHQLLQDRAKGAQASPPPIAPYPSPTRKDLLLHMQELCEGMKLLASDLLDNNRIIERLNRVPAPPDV
# [11] = biological target: T4, Inhibitor of nuclear factor kappa-B kinase subunit epsilon (Homo sapiens); conditions: at 1 µM
# [12] = biological target: T5, Serine/threonine-protein kinase Nek1 (Homo sapiens) (UniProt Q96PY6); conditions: at 0.1 µM
# T5 sequence (whole entry): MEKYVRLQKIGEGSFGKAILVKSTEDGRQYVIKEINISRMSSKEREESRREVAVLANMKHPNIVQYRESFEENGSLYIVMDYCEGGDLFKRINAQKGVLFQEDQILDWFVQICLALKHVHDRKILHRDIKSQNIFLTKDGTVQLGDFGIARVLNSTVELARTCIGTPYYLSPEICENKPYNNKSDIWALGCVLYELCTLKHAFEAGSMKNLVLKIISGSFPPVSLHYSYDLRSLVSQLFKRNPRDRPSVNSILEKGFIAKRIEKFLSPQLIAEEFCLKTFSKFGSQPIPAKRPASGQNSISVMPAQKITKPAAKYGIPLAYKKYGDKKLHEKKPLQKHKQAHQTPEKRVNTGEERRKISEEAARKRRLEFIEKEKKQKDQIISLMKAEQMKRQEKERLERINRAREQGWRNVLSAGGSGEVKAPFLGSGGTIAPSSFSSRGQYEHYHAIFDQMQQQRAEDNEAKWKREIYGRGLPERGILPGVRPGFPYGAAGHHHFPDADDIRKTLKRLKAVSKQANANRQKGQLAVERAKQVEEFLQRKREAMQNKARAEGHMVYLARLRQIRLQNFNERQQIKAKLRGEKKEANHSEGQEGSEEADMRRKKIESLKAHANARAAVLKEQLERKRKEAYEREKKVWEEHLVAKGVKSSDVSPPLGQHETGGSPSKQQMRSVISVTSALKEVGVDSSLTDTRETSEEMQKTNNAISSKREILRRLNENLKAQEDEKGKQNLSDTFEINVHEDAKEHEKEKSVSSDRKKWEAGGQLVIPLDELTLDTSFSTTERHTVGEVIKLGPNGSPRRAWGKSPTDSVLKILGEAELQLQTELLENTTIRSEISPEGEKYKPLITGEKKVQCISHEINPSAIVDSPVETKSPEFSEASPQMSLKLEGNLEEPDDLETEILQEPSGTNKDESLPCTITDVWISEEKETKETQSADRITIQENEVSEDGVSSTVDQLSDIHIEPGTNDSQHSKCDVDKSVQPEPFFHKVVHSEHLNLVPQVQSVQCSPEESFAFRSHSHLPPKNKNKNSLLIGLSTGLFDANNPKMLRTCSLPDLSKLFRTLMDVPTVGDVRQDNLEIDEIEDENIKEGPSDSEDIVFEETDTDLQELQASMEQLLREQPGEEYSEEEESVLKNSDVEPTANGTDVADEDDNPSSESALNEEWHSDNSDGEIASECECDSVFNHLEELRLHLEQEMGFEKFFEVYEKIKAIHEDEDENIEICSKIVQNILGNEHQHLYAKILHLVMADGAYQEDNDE
# [13] = biological target: T5, Serine/threonine-protein kinase Nek1 (Homo sapiens); conditions: at 1 µM
# [14] = biological target: T6, Serine/threonine-protein kinase Nek2 (Homo sapiens) (UniProt P51955); conditions: at 0.1 µM
# T6 sequence (whole entry): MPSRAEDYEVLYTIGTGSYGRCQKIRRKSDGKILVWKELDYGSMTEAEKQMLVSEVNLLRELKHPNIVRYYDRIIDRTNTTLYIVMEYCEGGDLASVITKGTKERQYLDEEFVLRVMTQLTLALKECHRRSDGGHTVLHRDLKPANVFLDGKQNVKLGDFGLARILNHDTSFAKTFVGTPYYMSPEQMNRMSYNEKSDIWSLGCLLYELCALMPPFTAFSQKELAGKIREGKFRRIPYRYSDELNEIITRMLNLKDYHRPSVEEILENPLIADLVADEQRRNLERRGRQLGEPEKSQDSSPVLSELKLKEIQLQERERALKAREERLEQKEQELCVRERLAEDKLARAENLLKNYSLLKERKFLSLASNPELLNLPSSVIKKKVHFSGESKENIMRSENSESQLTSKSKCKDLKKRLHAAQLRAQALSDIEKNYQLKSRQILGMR
# [15] = biological target: T6, Serine/threonine-protein kinase Nek2 (Homo sapiens); conditions: at 1 µM
# [16] = biological target: Serine/threonine-protein kinase Nek6 (Homo sapiens) (UniProt Q9HC98); conditions: at 0.1 µM
# [17] = biological target: Serine/threonine-protein kinase Nek6 (Homo sapiens) (UniProt Q9HC98); conditions: at 1 µM
# [18] = biological target: Serine/threonine-protein kinase Nek7 (Homo sapiens) (UniProt Q8TDX7); conditions: at 0.1 µM
# [19] = biological target: Serine/threonine-protein kinase Nek7 (Homo sapiens) (UniProt Q8TDX7); conditions: at 1 µM
# [20] = biological target: T7, Serine/threonine-protein kinase Nek9 (Homo sapiens) (UniProt Q8TD19); conditions: at 0.1 µM;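 note: reported value is the mean percent inhibition of NEK9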
# T7 sequence (whole entry): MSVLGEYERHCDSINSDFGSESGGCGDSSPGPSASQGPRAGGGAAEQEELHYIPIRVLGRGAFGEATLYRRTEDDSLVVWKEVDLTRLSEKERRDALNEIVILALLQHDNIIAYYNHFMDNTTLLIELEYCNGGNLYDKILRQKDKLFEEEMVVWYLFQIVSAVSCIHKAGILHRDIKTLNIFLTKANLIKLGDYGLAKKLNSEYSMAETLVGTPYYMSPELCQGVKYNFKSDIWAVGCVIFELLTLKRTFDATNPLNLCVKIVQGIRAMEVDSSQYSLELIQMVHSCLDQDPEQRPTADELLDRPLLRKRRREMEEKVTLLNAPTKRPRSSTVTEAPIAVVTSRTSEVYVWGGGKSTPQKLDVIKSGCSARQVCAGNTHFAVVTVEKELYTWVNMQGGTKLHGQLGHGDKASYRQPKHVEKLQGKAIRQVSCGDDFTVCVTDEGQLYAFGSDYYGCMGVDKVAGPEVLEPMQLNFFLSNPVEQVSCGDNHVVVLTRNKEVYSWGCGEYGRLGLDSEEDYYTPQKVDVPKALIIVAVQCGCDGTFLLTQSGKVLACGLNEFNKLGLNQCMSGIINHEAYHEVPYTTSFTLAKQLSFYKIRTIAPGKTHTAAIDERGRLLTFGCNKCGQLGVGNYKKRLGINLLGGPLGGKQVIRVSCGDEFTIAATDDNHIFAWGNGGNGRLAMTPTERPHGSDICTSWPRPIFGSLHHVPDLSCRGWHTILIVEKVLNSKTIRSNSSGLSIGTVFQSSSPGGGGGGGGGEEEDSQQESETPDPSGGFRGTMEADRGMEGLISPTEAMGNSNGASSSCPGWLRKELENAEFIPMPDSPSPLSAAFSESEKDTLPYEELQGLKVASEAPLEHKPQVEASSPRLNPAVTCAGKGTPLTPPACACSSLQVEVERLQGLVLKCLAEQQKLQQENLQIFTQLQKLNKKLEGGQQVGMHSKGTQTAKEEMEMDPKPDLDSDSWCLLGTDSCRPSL
# Serine/threonine-protein kinase Nek7 (Homo sapiens), sequence (Q8TDX7 whole entry, looked up): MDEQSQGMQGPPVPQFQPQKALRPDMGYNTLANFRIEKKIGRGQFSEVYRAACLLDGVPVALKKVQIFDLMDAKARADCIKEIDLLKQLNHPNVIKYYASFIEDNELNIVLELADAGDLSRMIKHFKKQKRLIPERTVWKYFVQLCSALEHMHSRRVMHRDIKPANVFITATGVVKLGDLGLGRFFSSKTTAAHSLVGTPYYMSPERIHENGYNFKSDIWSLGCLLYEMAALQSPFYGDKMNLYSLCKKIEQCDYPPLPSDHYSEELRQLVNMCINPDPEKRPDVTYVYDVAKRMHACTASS
# Casein kinase II subunit alpha (Homo sapiens), sequence (P68400 whole entry, looked up): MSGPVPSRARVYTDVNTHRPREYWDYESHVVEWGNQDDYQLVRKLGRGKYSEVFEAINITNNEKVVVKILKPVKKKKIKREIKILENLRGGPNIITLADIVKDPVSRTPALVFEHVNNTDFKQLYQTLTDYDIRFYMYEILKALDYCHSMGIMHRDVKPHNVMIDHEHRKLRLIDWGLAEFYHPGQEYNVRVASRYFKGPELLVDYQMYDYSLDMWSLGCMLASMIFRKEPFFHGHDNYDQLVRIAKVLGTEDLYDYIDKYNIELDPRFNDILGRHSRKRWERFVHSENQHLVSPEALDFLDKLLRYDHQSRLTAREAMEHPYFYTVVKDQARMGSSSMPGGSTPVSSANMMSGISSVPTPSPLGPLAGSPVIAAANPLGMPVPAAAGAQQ
# Serine/threonine-protein kinase Nek6 (Homo sapiens), sequence (Q9HC98 whole entry): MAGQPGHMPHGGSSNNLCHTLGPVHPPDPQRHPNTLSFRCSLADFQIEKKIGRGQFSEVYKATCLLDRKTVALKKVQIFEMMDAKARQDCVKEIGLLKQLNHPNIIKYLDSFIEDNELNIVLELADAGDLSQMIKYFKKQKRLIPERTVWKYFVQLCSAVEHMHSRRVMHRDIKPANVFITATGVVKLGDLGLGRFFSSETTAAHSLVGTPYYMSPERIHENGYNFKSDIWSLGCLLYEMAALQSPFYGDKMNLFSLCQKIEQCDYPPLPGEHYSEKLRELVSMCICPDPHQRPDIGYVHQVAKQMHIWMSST
# Sphingosine kinase 1 (Homo sapiens), sequence (Q9NYA1 whole entry): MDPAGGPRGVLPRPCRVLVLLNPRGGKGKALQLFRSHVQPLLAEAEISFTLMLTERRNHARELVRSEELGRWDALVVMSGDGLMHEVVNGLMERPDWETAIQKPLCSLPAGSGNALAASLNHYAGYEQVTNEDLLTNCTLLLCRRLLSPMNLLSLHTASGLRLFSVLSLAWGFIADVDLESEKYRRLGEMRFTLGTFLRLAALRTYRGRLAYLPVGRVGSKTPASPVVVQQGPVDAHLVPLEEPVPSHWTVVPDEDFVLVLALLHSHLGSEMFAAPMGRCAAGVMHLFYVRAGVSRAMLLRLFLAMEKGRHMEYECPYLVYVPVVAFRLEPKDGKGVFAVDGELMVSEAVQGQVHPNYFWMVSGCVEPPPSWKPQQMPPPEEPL
structure (smiles),measurement,setting,value
COc1ccccc1Nc1ncc(-c2ccccc2)o1,inhibition,[1],-6.75%
same,inhibition,[2],-0.59%
same,inhibition,[3],-0.16%
same,inhibition,[4],6.18%
same,inhibition,[5],8.04%
same,inhibition,[6],10.7%
same,inhibition,[7],9.03%
same,inhibition,[8],9.9%
same,inhibition,[9],9.61%
same,inhibition,[10],9.49%
same,inhibition,[11],7.83%
same,inhibition,[12],3.62%
same,inhibition,[13],3%
same,inhibition,[14],6.46%
same,inhibition,[15],6.16%
same,inhibition,[16],0.52%
same,inhibition,[17],1.67%
same,inhibition,[18],2.39%
same,inhibition,[19],5.45%
same,inhibition,[20],5.2%
